The values that follow come from PubChem BioAssay AID623870 (Broad Institute, 2012).

Hit rate of the full screen: of about 390,000 compounds, about 2,600 (0.67%) were called active. This is one part of a sample in which actives are shown more often than they occur. Values without a mark were called inactive.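 Rule for the calls: active = mean inhibition of replicates at least 50% and at least half of replicates each reaching 50%; inconclusive = half or more replicates reach 50% but mean below 50%; inactive = the rest.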

The target of this experiment is Transforming acidic coiled-coil-containing protein 3 (Homo sapiens) (UniProt Q9Y6A5). Put plainly: disruptors of ARNT/TACC3 protein interaction, primary screen, biochemical, AlphaScreen, single concentration (AID 623870).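 Note: 0% = complete ARNT plus TACC3 wells and 100% = ARNT alone without TACC3.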 The conditions noted are these: AlphaScreen His-ARNT PAS-B/GST-TACC3 binding, luminescence; at 9.99 µM; active compounds read high; TACC3 fragment carries E629A point mutation.
A word on the inhibition: it is the change of the read-out against control, counted positive when it falls. Take `COc1ccc(NC(=O)N(C)C[C@H]2Oc3c(NC(=O)NC(C)C)cccc3C(=O)N([C@@H](C)CO)C[C@H]2C)cc1`: the inhibition was -14%.
Take `O=C(COC(=O)CCCN1C(=O)c2cccc3cccc(c23)C1=O)NC1CCS(=O)(=O)C1` (stereo unspecified): the inhibition is 7.07%.
With `CNC(=O)C[C@H]1CC[C@H]2[C@H](COc3ccc(NC(=O)c4cc(C)on4)cc3C(=O)N2C)O1`, the inhibition is 8.66% (active).
The same measure for `COc1ccc(-n2c(O)c(C=NCC(c3ccco3)N3CCCC3)c3ccccc3c2=O)cc1OC` (stereo unspecified): 5.52%.
The same measure for `O=C(C[C@@H]1C=C[C@@H](NC(=O)c2ccccc2)[C@H](CO)O1)NCCc1ccncc1`: -9.84%; for `CCOC(=O)c1nn(-c2cccc(C)c2)cc1C(=O)c1ccccc1`: 25.6%; for `Cc1ccc(S(=O)(=O)Nc2ccc3c(c2)C(=O)N([C@H](C)CO)C[C@H](C)[C@H](CN(C)S(C)(=O)=O)O3)cc1`: -7.55%.
The same measure for `CC(C)(C)Nc1nc(-c2ccccn2)nc2ccccc12`: 93% (active); for `COc1ccc(Nc2ncc(C(=O)N3CCN(c4ccccc4OC)CC3)c3ccccc23)cc1`: 1.33%; for `O=C1CSC(=S)N1/N=C/c1ccc(O)c([N+](=O)[O-])c1`: 12.1%.
As to `Cn1c(SCC(=O)C(C)(C)C)nnc1-c1ccccn1`, the inhibition is 13.6%.
For the molecule `CCCNC(=O)N1C[C@@H](O)COC[C@H]2O[C@H](CC(=O)NCCCN3CCOCC3)CC[C@@H]21`, the inhibition is -6.54%.
The same measure for `Cc1noc(C)c1S(=O)(=O)N(C)C[C@@H]1OCCCC[C@H](C)Oc2ccc(NC(=O)Nc3ccc4c(c3)OCO4)cc2C(=O)N([C@H](C)CO)C[C@H]1C`: -0.948%; for `C[C@H]1CN([C@@H](C)CO)C(=O)Cc2cc(NC(=O)Nc3ccc(F)cc3)ccc2O[C@H]1CN(C)S(=O)(=O)c1ccc(F)cc1`: -0.385%; for `C[C@@H]1CN([C@H](C)CO)C(=O)c2cc(C#CCN(C)C)cnc2O[C@@H]1CN(C)C(=O)Cc1cccnc1`: -0.97%.
The same measure for `CCOC(=O)C1=C(O)/C(=C/c2cc(C)n(-c3ccccc3)c2C)N=C1C`: 27.3% (active); for `CN1CCN(C(=O)c2cc3c(c(-c4cccc(-c5ccc(C(=O)N(C)C)cc5)c4)n2)[C@@H](CCO)N([S@](=O)C(C)(C)C)C3)CC1`: -5.08%; for `Cc1ccc(S(=O)(=O)n2oc(=O)c(C3CCCCC3)c2N)cc1`: 64.1% (active).
The same measure for `CCCN(C)C[C@H]1Oc2ncc(-c3cccnc3)cc2C(=O)N([C@@H](C)CO)C[C@@H]1C`: -0.744%; for `O=C(CSc1ccc(-c2ccc(-n3cccn3)cc2)nn1)Nc1ccc([N+](=O)[O-])cc1`: -19.4%; for `Fc1ccccc1/C=N/Nc1cc(N2CCCCC2)ncn1`: 22.7%.
